From PubChem BioAssay (NCATS) come the findings set out here.

“And” between values parts separate entries of the source, which are not always exact repeats. Equal values may be shown once. Values without a mark were called inactive. Results filed as inconclusive are left out. Where a structure was tested more than once in an assay, its records may differ in their call. The source made the active and inactive calls. Unless noted, calls come from the whole dose curve; as a rule, active = well fitted curve in the direction sought with a large enough effect; inconclusive = small, poorly fitted or top-dose-only effect, or another doubt; inactive = no such curve, though single readings can be large; an effect the other way counts as inactive or inconclusive. Where a SMILES comes first, the peptide text is derived from it. [ ]: non-standard residue; d: D form. pGlu = O=C1CC[C@@H](C(=O)O)N1; Thz = O=C(O)[C@@H]1CSCN1

In one assay the test system is WaGa. In words: qHTS assay to identify novel small-molecules to repurpose for Merkel cell carcinoma treatment (AID 1296009). Note: % is set by controls: 0 for no effect and ±100 for the full control effect; nearly all actives have a fitted effect of over 60% in size. The following applies: MCC and control cell lines, CellTiter-Glo viability, 72 h; series mostly up to 46 µM. The gist of the method: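 Cell viability, measured as CellTiter-Glo luminescence, was normalized between DMSO and no-cell wells. The cells had been exposed to 8- or 11-point compound dilutions for 72 hr at 37 degree celsius.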

The test system of the next assay is C33A. The assay can be described thus: Primary qHTS to identify gynecologic anti-cancer compounds using libraries of approved drugs and bioactive compounds (AID 1345084). Note: nearly all actives have a fitted effect of over 55% in size. Note: potency is the fitted concentration of half-maximal effect. The following applies: Gynecologic cancer cell panel viability, ATPlite luminescence, 48 h; series mostly up to 57.5 µM. The gist of the method:
(§1)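 In this quantitative HTS, cell killing is estimated from loss of ATP-dependent luciferase light. Cells see five compound concentrations over a 48 h exposure.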

In a further assay the test system is Es-2. Described as above. The following applies: Gynecologic cancer cell panel viability, ATPlite luminescence, 48 h; series mostly up to 57.5 µM. The gist of the method: as §1
The test system of the next assay is HeLa. The description is as above. To be noted: Gynecologic cancer cell panel viability, ATPlite luminescence, 48 h; series mostly up to 57.5 µM. The gist of the method:
as §1

For another assay, the system named is Hek293T. The description is as above. To be noted: Gynecologic cancer cell panel viability, ATPlite luminescence, 48 h, control line for the selectivity index; series mostly up to 57.5 µM. The gist of the method: as §1
The subject of a further assay is JEG-3. Described as above. The following applies: Gynecologic cancer cell panel viability, ATPlite luminescence, 48 h; series mostly up to 57.5 µM. The gist of the method: as §1
In the next assay the test system is OV90. The assay is described as above. The following applies: Gynecologic cancer cell panel viability, ATPlite luminescence, 48 h; series mostly up to 57.5 µM. The gist of the method: as §1
The test system of another assay is Tov-21-G. The assay is described as above. To be noted: Gynecologic cancer cell panel viability, ATPlite luminescence, 48 h; series mostly up to 57.5 µM. The method, boiled down:
as §1

The next assay deals with Tov112D. The description is as above. The following applies: Gynecologic cancer cell panel viability, ATPlite luminescence, 48 h; series mostly up to 57.5 µM. The gist of the method:
as §1

Assay [1] can be described thus: Drug repurposing screens with cells derived from glioblastoma tumor samples (AID 1345199). For activity, negative = cell killing: % is set by controls: 0 for no effect and ±100 for the full control effect. Note: nearly all actives have a fitted effect of over 40% in size. Note: potency is the fitted concentration of half-maximal effect. To be noted: GBM patient neurospheres viability, ATP luminescence, 48 h. The gist of the method: (§2)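 Primary testing used CD133+ neurospheres from four GBM patients, seven concentrations, 48 h exposure and ATP-based viability; confirmation added three slower-growing patient lines.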

In another assay the test system is astro. The description is as above. To be noted: viability, ATP luminescence, 48 h; series mostly up to 45.9 µM. The method, boiled down: as §2
A further assay deals with CASKI. The assay can be described thus: Primary qHTS to identify gynecologic anti-cancer compounds using libraries of approved drugs and bioactive compounds (AID 1345084). Note: nearly all actives have a fitted effect of over 55% in size. Note: potency is the fitted concentration of half-maximal effect. The following applies: Gynecologic cancer cell panel viability, ATPlite luminescence, 48 h; series mostly up to 57.5 µM. The method, boiled down:
as §1

Another assay deals with PA-1. The assay is described as above. The following applies: Gynecologic cancer cell panel viability, ATPlite luminescence, 48 h; series mostly up to 57.5 µM. The gist of the method: as §1
A further assay concerns SKOV3. The assay is described as above. To be noted: Gynecologic cancer cell panel viability, ATPlite luminescence, 48 h; series mostly up to 57.5 µM. The gist of the method:
as §1

Assay [2] addresses Nuclear receptor subfamily 1 group I member 2 (Rattus norvegicus) (UniProt Q9R1A7). In words: qHTS assay for small molecule activators of the rat pregnane X receptor (rPXR) signaling pathway (AID 651751; call rule not given here; note: 0% is about no effect). The following applies: rPXR reporter cells, luciferase (One-Glo), 24 h.
A short description of assay [3]: qHTS assay for small molecule activators of the human pregnane X receptor (PXR) signaling pathway (AID 720659; call rule not given here; note: 0% is about no effect).
Assay [4] can be described thus: qHTS assay to identify inhibitors of the type 1 interferon - major histocompatibility complex class I in skeletal muscle: Counter screen cell viability and HiBit confirmation (AID 1347412). For activity change, negative = inhibition: % is set by controls: 0 for no effect and ±100 for the full control effect. For all read-outs here: nearly all actives have a fitted effect of over 60% in size. Note: potency is the fitted concentration of half-maximal effect. To be noted: iHSKM muscle cells + IFN-b, HiBiT or CellTiter-Glo, 24 h; for activity change, negative = inhibition: at 45.9 µM (top of the series). The gist of the method:
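Duplicate plates, pinned identically: one read for HiBiT-tagged endogenous HLA-B luminescence, the other for ATP-content viability via CellTiter Glo. Cells were genome-engineered human myoblasts given 4 ng/ml IFN-b; compounds 12-pt, 1:3 from 46 uM final; 24 hr exposure.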

In a further assay the test system is CAOV3. In words: Primary qHTS to identify gynecologic anti-cancer compounds using libraries of approved drugs and bioactive compounds (AID 1345084). Note: nearly all actives have a fitted effect of over 55% in size. Note: potency is the fitted concentration of half-maximal effect. To be noted: Gynecologic cancer cell panel viability, ATPlite luminescence, 48 h; series mostly up to 57.5 µM. The method, boiled down: as §1
The mark [5] stands for this setting: at 45.9 µM (top of the series), tumour line B.
The mark [6] stands for this setting: at 45.9 µM (top of the series), tumour line D.
[7] abbreviates: at 46.1 µM (top of the series), tumour line C.

Chain of Nuclear receptor subfamily 1 group I member 2 (Rattus norvegicus) (Q9R1A7 whole entry, looked up): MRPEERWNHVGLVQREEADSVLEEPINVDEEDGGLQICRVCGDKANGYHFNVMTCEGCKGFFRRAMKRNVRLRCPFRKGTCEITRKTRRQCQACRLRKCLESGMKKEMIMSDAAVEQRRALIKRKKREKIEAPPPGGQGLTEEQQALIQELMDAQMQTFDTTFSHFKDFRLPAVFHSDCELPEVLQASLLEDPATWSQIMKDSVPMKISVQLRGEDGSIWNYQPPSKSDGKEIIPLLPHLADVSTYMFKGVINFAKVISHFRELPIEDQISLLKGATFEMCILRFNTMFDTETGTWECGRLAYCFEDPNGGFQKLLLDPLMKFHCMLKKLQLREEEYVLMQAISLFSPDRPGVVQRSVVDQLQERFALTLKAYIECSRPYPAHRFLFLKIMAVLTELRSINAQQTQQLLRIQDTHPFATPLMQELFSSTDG

For `CC(=O)SCC(CC(=O)c1ccc(C)cc1)C(=O)O` (stereo not drawn), the Potency entry in the assay with WaGa, in the assay with C33A, in the assay on Es-2, with HeLa, in the assay with Hek293T and with JEG-3 was “inactive” in each case. Further, the Potency result with OV90, with Tov-21-G, with Tov112D and in the assay with astro was “inactive” throughout. Further, the activity, negative = cell killing in assay [1] (setting [5]) is -14.9%; in assay [1] (setting [6]), -21.8%; in [1] (setting [7]), 1.92%.
In the case of `CNC(=O)c1c(I)c(NC(=O)CCCCC(=O)Nc2c(I)c(C(=O)O)c(I)c(C(=O)NC)c2I)c(I)c(C(=O)O)c1I`, the Potency entry with WaGa, with C33A, with CASKI, in the assay on Es-2, with HeLa and in the assay with Hek293T was “inactive” in each case. Further, the Potency result with JEG-3, with OV90, in the assay with PA-1, in the assay with SKOV3, in the assay on Tov-21-G and in the assay with Tov112D was “inactive” throughout.
Consider `CCCOC(=O)c1ccc(O)cc1`, for which the Potency entry with WaGa, with C33A, with CASKI, in the assay with Es-2, in the assay on HeLa and in the assay on Hek293T was “inactive” throughout. The Potency entry in the assay with JEG-3, in the assay with OV90, in the assay on PA-1, in the assay on SKOV3, in the assay on Tov-21-G and in the assay with Tov112D was “inactive” in each case. Moreover, the activity, negative = cell killing is -2.89% in [1] (setting [5]); -17.2% in assay [1] (setting [6]); -7.69% in assay [1] (setting [7]); -21% in assay [1] (at 91.6 µM (top of the series), tumour line B); -29.2% in [1] (at 91.6 µM (top of the series), tumour line D); -27.8% in assay [1] (at 99.2 µM (top of the series), tumour line C). Also, the Potency in [1] (tumour line A) is 35500 nM (active). The max response in assay [2] was -2.03% and 0.0614% and -3.63%.
For `Cc1ccc2c(n1)Oc1ccc(C(C)C(=O)OCC(=O)N(C)C)cc1C2` (stereo not drawn), the Potency result with WaGa, in the assay with C33A, with CASKI, in the assay on Es-2, in the assay with HeLa and in the assay on Hek293T was “inactive” each time. The Potency entry in the assay with JEG-3, in the assay with OV90, in the assay with PA-1, in the assay on SKOV3, with Tov-21-G and with Tov112D was “inactive” in each case. The Potency result with astro was “inactive”. Also, the activity, negative = cell killing in assay [1] (setting [5]) is -2.21% and -4.54%; in assay [1] (setting [6]), -24.2% and -10.3%; in assay [1] (setting [7]), -14.5% and 2.44%.
As to `CC1(C)S[C@@H]2[C@H](NC(=O)[C@H](N)c3ccccc3)C(=O)N2[C@H]1C(=O)O`, the Potency result in the assay with WaGa, in the assay with C33A, in the assay with CASKI, with Es-2, in the assay with HeLa and with Hek293T was “inactive” in each case. Moreover, the Potency entry in the assay with JEG-3, in the assay with OV90, in the assay on PA-1, with SKOV3, in the assay with Tov-21-G and in the assay with Tov112D was “inactive” throughout. The Potency result in the assay on astro is “inactive”. The activity, negative = cell killing in [1] (setting [5]) was -7.71%; in assay [1] (setting [6]), 10.7%; in assay [1] (setting [7]), 12.5%. Also, in [2], the max response was -3.75%. Moreover, the call in [3] was inactive.
For the compound `CCCSc1ccc2nc(NC(=O)OC)[nH]c2c1`, the Potency was 3550 nM (active) in the assay with Es-2; 2000 nM (active) in the assay with HeLa; 891 nM (active) in the assay with Hek293T; 1580 nM (active) in the assay on PA-1; 2240 nM (active) in the assay with SKOV3; 2000 nM (active) with Tov-21-G. Besides, in the assay with Tov112D, the Potency was 1120 nM (active).
For the compound `COC(=O)C1=C(C)NC(C)=C(C(=O)OC)C1c1cccc(NC(=O)NCCCN2CCC(c3cccc(OC)c3)CC2)c1`, the Potency entry in the assay on C33A, with Es-2, in the assay on HeLa, in the assay on Hek293T and in the assay on Tov-21-G was “inactive” in each case. The activity change, negative = inhibition in assay [4] (HiBiT) is -3.18%; in assay [4] (Viability), -19.5%.
For the compound `O=C(O)CC1CC(c2ccccc2)=NO1` (stereo not drawn), the Potency entry with C33A, in the assay with CASKI, in the assay with Es-2, with HeLa, in the assay with Hek293T and in the assay with JEG-3 was “inactive” throughout. The Potency result in the assay on OV90, in the assay on PA-1, in the assay on SKOV3, in the assay on Tov-21-G and in the assay on Tov112D was “inactive” in each case.
With `CCNC(=O)[C@H]1O[C@@H](n2cnc3c(N)nc(NCCc4ccc(CCC(=O)O)cc4)nc32)[C@H](O)[C@@H]1O`, the Potency entry with C33A, in the assay with CASKI, in the assay on Es-2, in the assay with HeLa, with Hek293T and with JEG-3 was “inactive” each time. In addition, the Potency result in the assay with OV90, in the assay with PA-1, in the assay on SKOV3, in the assay with Tov-21-G and with Tov112D was “inactive” in each case.
On to `O=C1CC[C@@H](C(=O)N2CSC[C@H]2C(=O)O)N1` ([pGlu]-[Thz]-OH), for which the Potency entry with C33A, in the assay on CASKI, in the assay on Es-2, with HeLa, with Hek293T and in the assay on JEG-3 was “inactive” throughout. The Potency entry with OV90, with PA-1, with SKOV3, in the assay on Tov-21-G and in the assay on Tov112D was “inactive” each time. Besides, the activity, negative = cell killing in [1] (setting [5]) is -16.5%; in assay [1] (setting [6]), -0.509%; in assay [1] (at 46 µM (top of the series), tumour line A), -28.4%; in assay [1] (setting [7]) it was -18.5%.
Consider `CN(C)c1ccc(C(=C2C=CC(=[N+](C)C)C=C2)c2ccccc2)cc1`, for which the Potency with C33A was 2000 nM (active); in the assay on Es-2, 1780 nM (active); with HeLa, 2510 nM (active); in the assay with Hek293T, 2510 nM (active); in the assay on OV90 it was 11200 nM (active); with PA-1, 1260 nM (active). The Potency in the assay on SKOV3 was 1120 nM (active); in the assay on Tov112D it was 2000 nM (active); in assay [4] (HiBiT), 1980 nM (active); in assay [4] (Viability) it was 3940 nM (active). The call in [3] was inactive.
On to `COC(=O)C1=C(C)NC(C)=C(C(=O)OCC(C)=O)C1c1ccccc1[N+](=O)[O-]` (stereo not drawn), for which the Potency result with C33A, in the assay on CASKI, in the assay on Es-2, in the assay with Hek293T, in the assay on JEG-3 and in the assay on OV90 was “inactive” throughout. The Potency entry in the assay on PA-1, in the assay with SKOV3, in the assay on Tov-21-G and with Tov112D was “inactive” throughout.
For the compound `N=C1N=C(N)c2cc3ccccc3cc21`, the Potency was 31600 nM (active) in the assay with CASKI; 39800 nM (active) with Hek293T; 35500 nM (active) in the assay with PA-1; 35500 nM (active) in the assay on Tov-21-G; 39800 nM (active) in the assay on astro.
Consider `COc1cc(CNC(=O)CCCC/C=C/C(C)C)ccc1O`, for which the Potency result in the assay on C33A, in the assay on CAOV3, in the assay with CASKI, in the assay with Es-2, in the assay with HeLa and in the assay on Hek293T was “inactive” each time. Also, the Potency entry in the assay with JEG-3, in the assay on OV90, in the assay with PA-1, with SKOV3, with Tov-21-G and in the assay with Tov112D was “inactive” each time. Further, the activity, negative = cell killing in assay [1] (setting [5]) is -4.61%; in assay [1] (setting [6]) it was -7.09%; in assay [1] (setting [7]), 17.4%. For the same compound, the Potency in assay [1] (tumour line A) was 11200 nM (active). For the same compound, the max response in [2] is 0.324% and -3.76%.
